Shown are actives, neighbours in structure and some others; about 2.2% of the full set was active somewhere.
LGR2 antag – Drosophila LGR2 receptor signaling inhibition; 0.35% of 380,000 active; inhibition, % at 9.99 µM; AID 720647; HEK293 LGR2, CRE-luciferase, bursicon-stimulated, 4 h;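 active = drop in luminescence signal, shown as inhibition above about 50% in the replicate tests, limit read from the data, passing the limit was not always enough; inconclusive = probably only some replicates passing the limit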;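 also: agonist challenge used bursicon conditioned medium at about half maximal strength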
PAX8 reporter – PAX8 transcriptional activity inhibition; RMG-I TPO-luciferase reporter, SteadyGlo, 24 h; inhibition, % at 12.6 µM; 1.2% of 360,000 active; AID 652154;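 active = mean replicate inhibition at least 60% with every replicate also reaching 60%; inconclusive = only one of the two criteria is met; inactive = mean below 60% and not all replicates reaching 60%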;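 also: luciferase light reporting Pax8 driven TPO promoter activity; plate controls were median of neutral control wells for no effect and mitoxantrone controls for full effect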
TRPM1 prom inh – inhibitors of MITF-driven TRPM1 promoter in melanoma cells | 0.83% of 330,000 active | SK-MEL-5 TRPM1 promoter luciferase, 24 h | inhibition, % at 12.5 µM;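 active = mean inhibition across replicates of 60% or more, whatever share of single replicates reaches that level; inconclusive = some that reach 60%, reason not given; inactive = mean inhibition across replicates below 60%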
EBV LMP1 NFkB – inhibitors of Epstein-Barr LMP1-induced NF-kappaB reporter | inhibition, % at 12.5 µM | 0.69% of 350,000 active | LMP1-induced NF-kappaB luciferase reporter cells, luminescence | AID 504558; in the data active = inhibition above about 41%; inconclusive = no clear call, values can overlap the other calls;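 also: 0% = neutral control wells and 100% = reference inhibitor control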
PGC1a acetyl inh – lowers PGC1a acetylation signal in U2OS cells | AlphaScreen anti-acetyl-lysine; with virally co-expressed GCN5 acetyltransferase | inhibition, % at 15.6 µM | 0.17% of 350,000 active | AID 651687;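 active = every replicate shows inhibition of at least 40%; inconclusive = mean inhibition at least 40% but some replicate below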;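 also: 0% = neutral control wells and 100% = positive control wells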
EWS-Fli inh – inhibitors of EWS/Fli oncoprotein transcriptional activity | A673 NR0B1-luciferase reporter, viability-normalised | inhibition, % at 12.6 µM | 0.67% of 350,000 active | AID 651661;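 active = mean inhibition of at least 50% after viability correction, with every replicate also passing that limit; inconclusive = mean reaches 50% but only one of two replicates passes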;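 also: firefly luciferase signal divided by Alamar Blue viability fluorescence both relative to DMSO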
Starred values were filed as active, the others as inactive.

`O=C(COc1ccc2ccccc2c1)Nc1cccc(C(=O)Nc2ccccc2C(=O)O)c1` gave LGR2 antag -9.1, PAX8 reporter -4.6, TRPM1 prom inh 1.2 and EBV LMP1 NFkB -5.2.
C[C@H]1CN([C@@H](C)CO)S(=O)(=O)c2ccc(-c3cccnc3)cc2O[C@H]1CN(C)C was read as LGR2 antag -11.9, PGC1a acetyl inh 12.5 and EWS-Fli inh -19.6.
For CCCOc1ccc(/C=N/NC(=S)Nc2ccccc2[N+](=O)[O-])c(O)c1 the results were LGR2 antag 83.5* and PAX8 reporter 94.4*.
For CN(C)S(=O)(=O)c1ccc(Cl)c(NC(=O)CSc2nc3c(cc2C#N)C(=O)CC(C)(C)C3)c1 the results were LGR2 antag 10.0, PAX8 reporter 30.3, TRPM1 prom inh -0.7, EBV LMP1 NFkB -8.0 and EWS-Fli inh 15.9.
Screening O=C(Cc1ccccc1)N1C[C@H]2[C@@H](c3ccccc31)[C@H](CO)N2C(=O)C1CCCC1 returned LGR2 antag -10.7, PAX8 reporter 7.4, PGC1a acetyl inh -0.7 and EWS-Fli inh 3.1.
`COc1cccc(C#Cc2ccc([C@@H]3[C@@H](C#N)N(C(=O)C4CCCC4)[C@@H]3CO)cc2)c1` gave LGR2 antag -2.9, PGC1a acetyl inh -15.7 and EWS-Fli inh 0.7.
Screening O=C(C[C@@H]1CC[C@H]2[C@@H](COC[C@H](O)CN2C(=O)Nc2ccc(Cl)c(Cl)c2)O1)NCc1ccc(Cl)cc1 returned LGR2 antag -5.6, PAX8 reporter 95.3*, PGC1a acetyl inh 10.2 and EWS-Fli inh -2.3.
O=C(C[C@@H]1CC[C@@H]2[C@H](COC[C@H](O)CN2C(=O)Nc2ccc(Cl)c(Cl)c2)O1)NCc1ccc(Cl)c(Cl)c1 was read as LGR2 antag 7.8, PAX8 reporter 9.1, PGC1a acetyl inh -7.7 and EWS-Fli inh 2.0.
For CCN1CCN(CCNC(=O)c2ccc(/C=C3/Sc4ccccc4N(Cc4cccc(Cl)c4)C3=O)cc2)CC1 the results were LGR2 antag 52.3*, PAX8 reporter 7.2, TRPM1 prom inh 67.5*, EBV LMP1 NFkB -11.5, PGC1a acetyl inh -5.3 and EWS-Fli inh 46.4.
For Cc1nnc(SCC(=O)Nc2cc(-c3cc(C)c(C)cc3C)nn2-c2ccccc2)s1 the results were LGR2 antag 2.3, PAX8 reporter 21.8, TRPM1 prom inh 2.7, EBV LMP1 NFkB 50.5* and EWS-Fli inh -27.0.
Screening O=C(Nc1nc2c(F)cc(F)cc2s1)c1ccccn1 returned LGR2 antag 60.1*, PAX8 reporter 6.0, TRPM1 prom inh 65.1*, EBV LMP1 NFkB 44.3* and EWS-Fli inh 53.1*.
CO[C@H]1CN(C)C(=O)c2cc(NS(C)(=O)=O)ccc2OC[C@@H](C)N(Cc2nccs2)C[C@@H]1C was read as LGR2 antag -2.2, PAX8 reporter -13.7, PGC1a acetyl inh 0.5 and EWS-Fli inh -1.5.
Screening Cn1cnc([N+](=O)[O-])c1S(=O)(=O)Oc1ccccc1 returned LGR2 antag 17.0, PAX8 reporter 89.8*, TRPM1 prom inh 37.4, EBV LMP1 NFkB -12.3, PGC1a acetyl inh -38.3 and EWS-Fli inh 25.7.
`COc1ccc(CN(C)C[C@@H]2OCCCC[C@H](C)Oc3ccc(NC(=O)Nc4cccc5ccccc45)cc3C(=O)N([C@@H](C)CO)C[C@@H]2C)cc1` gave LGR2 antag 6.4, PAX8 reporter 6.8, PGC1a acetyl inh 2.9 and EWS-Fli inh 65.2*.
`COc1ccc(/C=N/NC(=O)c2[nH]nc3c2CCc2ccccc2-3)cc1OC` gave LGR2 antag -4.6, PAX8 reporter 41.8, TRPM1 prom inh 18.5, EBV LMP1 NFkB 13.2 and EWS-Fli inh 53.4*.
For COc1ccccc1/C=C/C(=O)Nc1cccnc1Cl the results were LGR2 antag -52.5, PAX8 reporter -154.5, TRPM1 prom inh -66.0, EBV LMP1 NFkB -14.5 and EWS-Fli inh -88.3.
Screening COc1ccc2c(c1)C(C)=CC(C)(C)N2S(=O)(=O)c1ccc(Br)cc1 returned LGR2 antag -21.9, PAX8 reporter 88.4*, TRPM1 prom inh 55.3, EBV LMP1 NFkB 19.1, PGC1a acetyl inh -83.0 and EWS-Fli inh 49.6.
C[C@H]1CN([C@@H](C)CO)S(=O)(=O)c2ccc(-c3cccc(C#N)c3)cc2O[C@@H]1CN(C)C(=O)c1ccncc1 was read as LGR2 antag -6.2, PAX8 reporter 16.8, PGC1a acetyl inh -4.6 and EWS-Fli inh -4.7.
Screening O=C(C[C@@H]1C=C[C@@H](NC(=O)C2CCOCC2)[C@H](CO)O1)NCc1ccccc1Cl returned LGR2 antag -10.2, PGC1a acetyl inh -3.2 and EWS-Fli inh 1.4.
For Cn1c2c(c(=O)[nH]c1=O)C(c1cccc(O)c1)C1=C(N2)c2ccccc2C1=O (configuration not stated) the results were LGR2 antag 12.7, PAX8 reporter 53.3, TRPM1 prom inh 0.9, EBV LMP1 NFkB 46.6*, PGC1a acetyl inh -0.2 and EWS-Fli inh 25.4.
For C[C@@H]1CN([C@@H](C)CO)C(=O)c2cc(N(C)C)ccc2O[C@@H]1CN(C)Cc1ccc(Oc2ccccc2)cc1 the results were LGR2 antag 28.5, PAX8 reporter 83.6*, PGC1a acetyl inh -6.3 and EWS-Fli inh -9.2.
Screening COc1ccc(/C=N/NC(=O)c2ccc(NC(=O)c3cccc([N+](=O)[O-])c3)cc2)c(C(=O)O)c1OC returned LGR2 antag 23.1, PAX8 reporter 9.8, TRPM1 prom inh -7.6, EBV LMP1 NFkB -3.0 and EWS-Fli inh -0.8.
Screening C[C@@H]1CN([C@H](C)CO)S(=O)(=O)c2ccc(-c3cccnc3)cc2O[C@@H]1CN(C)C(=O)CN(C)C returned LGR2 antag 10.5, PGC1a acetyl inh 7.5 and EWS-Fli inh -4.1.
COc1ccc(NC(=O)Nc2ccc3c(c2)C(=O)N([C@@H](C)CO)C[C@@H](C)[C@H](CN(C)Cc2ccc(C(F)(F)F)cc2)O3)cc1 was read as LGR2 antag -0.6, PAX8 reporter 90.9*, PGC1a acetyl inh 10.8 and EWS-Fli inh -3.1.
O=C(NCC[C@@H]1CC[C@@H](NS(=O)(=O)Cc2ccccc2)[C@H](CO)O1)C1CCCC1 was read as LGR2 antag -9.9, PAX8 reporter 1.1, PGC1a acetyl inh 6.7 and EWS-Fli inh 0.7.
Screening CO[C@H]1CN(C)C(=O)c2ccc(NC(=O)Nc3ccc(Cl)c(Cl)c3)cc2OC[C@H](C)NC[C@@H]1C returned LGR2 antag 21.7, PAX8 reporter 30.1 and EWS-Fli inh 69.3*.
For Oc1ccc(C[C@H]2CN([C@@H](Cc3ccc(O)cc3)CN3CCC[C@@H]3CN3C(=S)NC[C@@H]3Cc3ccccc3)C(=S)N2CCc2ccccc2)cc1 the results were LGR2 antag 22.8, PAX8 reporter 22.0, PGC1a acetyl inh -4.9 and EWS-Fli inh 31.2.
CO[C@@H]1CN(C)C(=O)c2cc(NC(=O)Nc3cc(F)ccc3F)ccc2OC[C@H](C)NC[C@H]1C was read as LGR2 antag 0.6, PAX8 reporter 1.4, PGC1a acetyl inh 8.5 and EWS-Fli inh 4.0.
